Source: PubChem BioAssay
Entries with a potency or affinity are not part of this list. Results filed as inconclusive are left out. The source made the active and inactive calls. Unless noted, no rule for the calls is given here.

How the values were obtained:
[1] = RMG-1 ovarian cancer cell viability loss – cherry-pick, dose response (AID 687029;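 active = signal drop whose fitted half-maximal concentration is at most twice the top valid dose, in every test run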;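 also: cells exposed to compound for 96 hours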)
[2] = IOSE-T80 viability loss, PAX8-independent line – cell-based, cherry-pick, selectivity assay for PAX8 inhibitor project, dose response (AID 687032;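 active = fitted half-maximal concentration for viability loss no higher than twice the top valid dose, in every repeat run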;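 also: cells exposed to compound for 96 h before reading; 0% = neutral control wells and -100% = 2 µM mitoxantrone kill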)
[3] = CMV-driven luciferase expression suppression in HEK293 – cell-based, luminescence, dry powder, counter-screen for Pax8 inhibitor project, dose response (AID 743020;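 active = signal-lowering compounds whose fitted half-maximal concentration is at or below twice the top tested dose in every run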;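 also: HEK293 cells stably expressing the CMV luciferase reporter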)
[4] = toxicity toward immortalized ovarian surface epithelium – cell-based, plate reader, dry powder samples, cytotoxicity control for PAX8 inhibitor project, dose response (AID 743045);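 also: 0% = neutral control median and -100% = positive control median; more negative values mean more cell killing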
[5] = OVCAR-3 cell viability loss – plate reader, dry powder samples, PAX8 inhibitor project, dose response (AID 743044); conditions: max activity: at 35 µM, active compounds read low unless noted
[6] = A2780 cell killing – plate reader, dry powder samples, cytotoxicity control, dose response (AID 743046);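 also: 0% = neutral control wells and -100% = cytotoxic reference compound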
[7] = IGROV1 cell killing – plate reader, dry powder samples, PAX8 inhibitor project, dose response (AID 743043);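 also: more negative means fewer viable cells or more cytotoxicity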
[8] = OVCAR8 cell viability loss – plate reader, dry powder samples, PAX8 project, dose response (AID 743197)
[9] = general cell-killing toxicity readout – plate reader, dry powder samples, cytotoxicity control for PAX8 inhibitor project, dose response (AID 743021)

N#C[C@H]1[C@@H](c2ccc(C#Cc3ccc(F)cc3)cc2)[C@H](CO)N1C(=O)C1CCCC1
inactive: outcome [1] | outcome [2] | outcome [3] | outcome [4]

COc1ccc(-c2ccc(C3[C@@H]4CN(Cc5cc(OC)cc(OC)c5)C[C@H]3N4)cc2)cc1 (stereo not given in full)
inactive: outcome [1] | outcome [2] | outcome [3] | max activity [5] -15.8% [at 16 µM, active compounds read low] | activity change, negative = cytotoxicity [4] 6.64% [at 8 µM] | outcome [6]

O=C(Nc1ccc(F)cc1)N1C[C@@H]2N[C@H](C1)C2c1ccc(-c2ccccc2F)cc1 (stereo not given in full)
inactive: outcome [1] | outcome [2] | outcome [3] | outcome [4] | outcome [6]

Cc1ccc(S(=O)(=O)Nc2ccc3c(c2)C(=O)N([C@H](C)CO)C[C@H](C)[C@H](CN(C)Cc2ccc(C(F)(F)F)cc2)OCCCC[C@H](C)O3)cc1
inactive: outcome [1] | outcome [2] | outcome [3] | outcome [7] | outcome [6]

C[C@@H]1CN([C@H](C)CO)C(=O)c2cc(NC(=O)Nc3ccc(C(F)(F)F)cc3)ccc2O[C@@H](C)CCCCO[C@@H]1CN(C)Cc1ccccc1
inactive: outcome [1] | outcome [2] | outcome [3] | outcome [4]

O=C(Nc1cccc(F)c1)N1CCCCN2[C@H](CO)[C@@H](c3ccc(-c4ccccc4F)cc3)[C@H]2C1
inactive: outcome [1] | outcome [2] | outcome [3] | outcome [4] | outcome [6] | outcome [8]

COc1ccc(NC(=O)N2C[C@@H]3N[C@H](C2)[C@@H]3c2ccc(-c3ccc(OC)cc3)cc2)cc1
inactive: outcome [1] | outcome [2] | outcome [3] | outcome [6]

C[C@@H]1CCCCO[C@H](CN(C)Cc2ccc(Cl)c(Cl)c2)[C@@H](C)CN([C@@H](C)CO)C(=O)c2cc(NC(=O)c3ccccc3)ccc2O1
inactive: outcome [1] | outcome [2] | outcome [3] | outcome [4] | outcome [6]

C[C@@H]1CN([C@@H](C)CO)C(=O)Cc2cc(NS(=O)(=O)c3ccc(Cl)cc3)ccc2O[C@@H]1CN(C)CC1CCCCC1
inactive: outcome [1] | outcome [2] | outcome [3] | outcome [4] | outcome [6] | outcome [8]

O=C(c1ccc(F)cc1)N1CC(=O)N2[C@@H](CO)[C@@H](c3ccc(C#Cc4ccc(F)cc4)cc3)[C@@H]2C1
inactive: outcome [1] | outcome [2] | outcome [3] | outcome [4] | outcome [6]

CCS(=O)(=O)N1CC(=O)N2[C@H](CO)[C@@H](c3ccc(-c4ccccc4F)cc3)[C@H]2C1
inactive: outcome [1] | outcome [2] | outcome [3] | outcome [4] | outcome [6]

COc1ccccc1-c1ccc([C@@H]2[C@@H]3CN(S(=O)(=O)c4ccc(-c5ccccc5)cc4)C[C@H]2N3)cc1
inactive: outcome [1] | outcome [2] | outcome [3] | outcome [4] | outcome [6]

C[C@H](CO)N1C[C@H](C)[C@@H](CN(C)Cc2ccc(-c3ccccc3)cc2)Oc2ccc(NS(=O)(=O)c3ccccc3)cc2CC1=O
inactive: outcome [1] | outcome [2] | outcome [3] | max activity [5] 6.95% | outcome [4] | outcome [8]

COc1ccc2c3c(n(C)c2c1)[C@H](CO)NCC31CCN(Cc2cc(-c3ccccc3)on2)CC1
inactive: outcome [1] | outcome [2] | outcome [3] | max activity [5] 40.6% [at 0.5 µM, active compounds read low] | outcome [4] | outcome [6]

C[C@H](CO)N1C[C@H](C)[C@@H](CN(C)S(=O)(=O)c2cccs2)OCCCC[C@H](C)Oc2ccc(NS(=O)(=O)c3ccc(Cl)cc3)cc2C1=O
inactive: outcome [1] | outcome [2] | outcome [3] | outcome [4] | outcome [6]

COc1ccccc1NC(=O)N1CCCCN2[C@H](CO)[C@H](c3ccc(-c4cccc(C)c4)cc3)[C@H]2C1
inactive: outcome [1] | outcome [2] | outcome [3] | outcome [4] | outcome [6] | outcome [8]

C[C@H](CO)N1C[C@H](C)[C@@H](CN(C)S(=O)(=O)c2ccc(Cl)cc2)OCCCC[C@H](C)Oc2ccc(NS(=O)(=O)c3cccs3)cc2C1=O
inactive: outcome [1] | outcome [2] | outcome [3] | outcome [7] | outcome [6]

Cc1ccc(S(=O)(=O)Nc2ccc3c(c2)C(=O)N([C@@H](C)CO)C[C@@H](C)[C@H](CN(C)Cc2ccc(C(F)(F)F)cc2)OCCCC[C@@H](C)O3)cc1
inactive: outcome [1] | outcome [2] | outcome [3] | outcome [4] | outcome [6]

C[C@@H]1CN([C@@H](C)CO)C(=O)Cc2cc(NS(=O)(=O)c3ccccc3)ccc2O[C@H]1CN(C)Cc1ccc(C(F)(F)F)cc1
inactive: outcome [1] | outcome [2] | outcome [3] | outcome [4] | outcome [6]

CCCNC(=O)N(C)C[C@H]1N[C@@H](CO)[C@@H]1c1ccc(C2=CCCCC2)cc1
inactive: outcome [1] | outcome [2] | outcome [3] | outcome [6]

C[C@@H]1CN([C@H](C)CO)C(=O)c2cc(NC(=O)Nc3ccc(C(F)(F)F)cc3)ccc2O[C@@H](C)CCCCO[C@H]1CN(C)Cc1ccc2c(c1)OCO2
inactive: outcome [1] | outcome [2] | outcome [3] | max activity [5] -34.3% | outcome [4] | outcome [6]

O=C(C[C@H]1CC[C@H]2[C@@H](COC[C@@H](O)CN2S(=O)(=O)c2cccc(Cl)c2)O1)Nc1ccc(-c2ccccc2)cc1
inactive: outcome [1] | outcome [2] | outcome [3] | outcome [4] | outcome [6]

COc1ccc(NC(=O)N2CC(=O)N3[C@@H](CO)[C@@H](c4ccc(/C=C/c5ccccc5)cc4)[C@@H]3C2)cc1
inactive: outcome [1] | outcome [2] | outcome [3] | max activity [5] 30.3% [at 16 µM, active compounds read low] | outcome [4] | outcome [6]

Cc1ccccc1-c1ccc(C2[C@@H]3CN(C(=O)Nc4cccc(F)c4)C[C@H]2N3)cc1 (stereo not given in full)
inactive: outcome [1] | outcome [2] | outcome [3] | outcome [4] | outcome [6] | outcome [8]

COc1ccc(NC(=O)Nc2ccc3c(c2)C(=O)N([C@H](C)CO)C[C@@H](C)[C@H](CN(C)Cc2ccc(C(F)(F)F)cc2)OCCCC[C@H](C)O3)cc1
inactive: outcome [1] | outcome [2] | outcome [3] | outcome [4] | outcome [6]

Cc1ccccc1-c1ccc([C@@H]2[C@H](CO)N3CCCCN(C(=O)Nc4cccc(F)c4)C[C@@H]23)cc1
inactive: outcome [1] | outcome [2] | outcome [3] | outcome [4] | outcome [6] | outcome [8]

C[C@H](CO)N1C[C@H](C)[C@@H](CN(C)S(=O)(=O)c2ccc(Cl)cc2)OCCCC[C@H](C)Oc2ccc(NS(=O)(=O)c3ccccc3)cc2C1=O
inactive: outcome [1] | outcome [2] | outcome [3] | outcome [7] | outcome [6] | outcome [8]

COc1ccc(-c2ccc3c(c2)[C@H]2[C@H](CCN2S(=O)(=O)c2ccc(F)cc2)[C@H](CO)N3C)cc1
inactive: outcome [1] | outcome [2] | outcome [3] | outcome [4] | outcome [6]

Cc1ccc(-c2ccc(C3[C@@H]4CN(C(=O)Nc5ccc(C(F)(F)F)cc5)C[C@H]3N4)cc2)cc1 (stereo not given in full)
inactive: outcome [1] | outcome [2] | outcome [3] | outcome [7] | outcome [6]

Fc1cccc(CN2C[C@@H]3N[C@H](C2)[C@@H]3c2ccc(-c3cccc(F)c3)cc2)c1
inactive: outcome [1] | outcome [2] | outcome [3] | outcome [7] | outcome [6]

Cc1ccc(S(=O)(=O)Nc2ccc3c(c2)CC(=O)N([C@@H](C)CO)C[C@H](C)[C@@H](CN(C)Cc2ccc(Oc4ccccc4)cc2)O3)cc1
inactive: outcome [1] | outcome [2] | outcome [3] | outcome [7] | outcome [8]

CCc1cnc(N2[C@@H](C#N)[C@@H](c3ccc(C#CC(C)C)cc3)[C@@H]2CO)s1
inactive: outcome [1] | outcome [2] | outcome [3] | max activity [5] 27.5% [at 1 µM, active compounds read low] | outcome [4] | outcome [8]

O=C(Nc1cccc(F)c1)N1C[C@@H]2N[C@H](C1)C2c1ccc(-c2ccc(F)cc2)cc1 (stereo not given in full)
inactive: outcome [1] | outcome [2] | outcome [3] | outcome [6] | outcome [8]

C[C@@H]1CN([C@H](C)CO)C(=O)c2cc(NC(=O)CCCCCC(=O)Nc3ccccc3N)ccc2O[C@@H]1CN(C)Cc1ccc(C(F)(F)F)cc1
inactive: outcome [1] | outcome [2] | outcome [3] | outcome [4] | outcome [6] | outcome [8]

CCOc1ccc(CCN2C(=S)N([C@@H](Cc3ccc(O)cc3)CN3CCC[C@@H]3CN3C(=S)NC[C@@H]3CC(C)C)C[C@@H]2Cc2ccc(O)cc2)cc1
inactive: outcome [1] | outcome [2] | outcome [9]

COc1cc(NC(=O)Cn2ncc(Cl)c(Cl)c2=O)c(C)cc1[N+](=O)[O-]
inactive: outcome [1] | outcome [2] | outcome [9]

CN[C@H]1CCc2cc(OC)c(OC)c(OC)c2-c2ccc(OC)c(=O)cc21
inactive: outcome [1] | outcome [2] | outcome [9]

C=CC(=O)N=c1sc2ccccc2n1-c1ccccc1
inactive: outcome [1] | outcome [2] | outcome [9]

COc1ccc(C(=O)NN(C)c2nc(C(F)(F)F)nc3ccccc23)cc1
inactive: outcome [1] | outcome [2] | outcome [9]

CCS(=O)(=O)c1ncc(Cl)c(C(=O)Nc2ccc(S(=O)(=O)N3CCCC(C)C3)cc2)n1 (stereo not given)
inactive: outcome [1] | outcome [2] | outcome [9]

Cc1ccc(S(=O)(=O)CCC(=O)c2ccc(F)cc2)cc1
inactive: outcome [1] | outcome [2] | outcome [9]

N#Cc1c(N)n(C2OC(CO)C(O)C2O)c2ncnc(N)c12 (stereo not given)
inactive: outcome [1] | outcome [2] | outcome [9]

COc1cc(OC)c(NC2=CC(=O)C(=O)c3ccccc32)cc1Cl
inactive: outcome [1] | outcome [2] | outcome [9]

C[C@@H]1CCCCO[C@@H](CN(C)CC2CCCCC2)[C@H](C)CN([C@H](C)CO)C(=O)c2cc(NS(=O)(=O)c3ccc(Cl)cc3)ccc2O1
inactive: outcome [1] | outcome [2] | outcome [9]

Cc1ccc(C)c(CSC2=NCCN2C(=O)Cc2ccc([N+](=O)[O-])cc2)c1
inactive: outcome [1] | outcome [2] | outcome [9]

Cc1ccc2nc(C)cc(Nc3ccc([N+](=O)[O-])cc3)c2c1
inactive: outcome [1] | outcome [2] | outcome [9]

CCOC(=O)c1cnn(CCOC(=O)c2cccc(F)c2)c1NC(=O)c1cccc(F)c1
inactive: outcome [1] | outcome [2] | outcome [9]

CC1CCN(CCc2nc3cc(NS(=O)(=O)c4ccccc4)ccc3n2C)CC1
inactive: outcome [1] | outcome [2] | outcome [9]

CNC[C@@H](CC1CCCCC1)NC[C@H](CC(C)C)NCCc1cccc(C(F)(F)F)c1
inactive: outcome [1] | outcome [2] | outcome [9]

C=C1C(=O)O[C@@H]2C[C@@H](C)[C@@H]3C=CC(=O)[C@@]3(C)[C@@H](OC(C)=O)[C@H]12
inactive: outcome [1] | outcome [2] | outcome [9]

O=C(O)CCCN1C(=O)/C(=C\C(Cl)=C\c2ccccc2)SC1=S
inactive: outcome [1] | outcome [2] | outcome [9]

COc1ccc(S(=O)(=O)Nc2ccc3c(c2)C(=O)N([C@@H](C)CO)C[C@H](C)[C@H](CN(C)Cc2ccc(C(F)(F)F)cc2)OCCCC[C@H](C)O3)cc1
inactive: outcome [1] | outcome [2] | outcome [3] | outcome [6] | outcome [8]
